Experimental findings from PubChem BioAssay AID588334 (Broad Institute, 2011) are described below.

Screen size: about 300,000 compounds; about 2,300 (0.77%) were called active.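 Rule for the calls: active = mean activation of at least 80% with every replicate also reaching 80%; inconclusive = mean reaches 80% but some replicate falls short; inactive = the rest.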 The sample as a whole holds a higher share of actives than the screen did.

This experiment can be described thus: activators of MITF-driven TRPM1 promoter reporter, primary screen, cell-based, SK-MEL-5, luciferase, single point (AID 588334).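 Note: 0% = neutral control wells and 100% = parthenolide positive control wells.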 To be noted: SK-MEL-5 TRPM1-promoter luciferase, 24 h; at 12.5 µM; stronger effect = higher value; % of positive control, neutral wells = 0.
Regarding `Cc1cc(C)c2nc(NC(=O)C3CCCO3)sc2c1` (stereo not drawn), the activation is 81.4% (active).

On to `O=C(Nc1nc(-c2ccc(-c3ccccc3)cc2)cs1)c1cnccn1`, for which the activation was 1.68% (inactive).

For `COc1cc2c(cc1CNC[C@H]1O[C@@H](n3cnc(C(N)=O)n3)[C@H](O)[C@@H]1O)OCO2`, the activation was -7.21% (inactive).

As to `CC1CCCN(c2ccc(C(=O)NCCc3ccccc3)cn2)C1` (stereo not drawn), the activation is 126% (active).

With `CC(C)(C)c1nnc2sc(SCC(O)=C(C#N)c3nc4ccccc4[nH]3)nn2c1=O`, the activation was 7.19% (inactive).

As for `C/C(CC(=O)Nc1cccc(F)c1)=N\NC(=O)C(=O)NC1CCCCC1`, the activation is -5.94% (inactive).

For `O=C(CC1Sc2ccccc2NC1=O)NNc1ccc(Cl)c(Cl)c1` (stereo not drawn), the activation was 9.23% (inactive).

In the case of `Cc1ccc(C(=O)CNc2ccc(F)cc2)cc1`, the activation was -0.394% (inactive).

For the compound `CC(=O)Nc1ccc(NC(=O)COC(=O)C2CCC(C(C)(C)C)CC2)cc1` (stereo not drawn), the activation is -0.038% (inactive).

On to `CN1CCOC1c1ccc(C2OCCN2C)cc1` (stereo not drawn), for which the activation was -9.68% (inactive).

On to `O=C(Nc1ccc(O)cc1)c1ccc(NC(=O)c2ccco2)cc1`, for which the activation was 30.3% (inactive).

As to `CC[C@]12c3[nH]c4ccc(Cl)cc4c3CCN1C(=O)[C@@H](CC(=O)NCCCOC)C[C@@H]2C(=O)N1CCN(C(=O)C2CC2)CC1`, the activation is -3.13% (inactive).

For `CC(=O)OCC1(O)CC23CCC4c5ccoc5CCC4(C)C2CCC1C3` (stereo not drawn), the activation was -8.62% (inactive).

For `Cc1ccc(S(=O)(=O)N2CCN(C(=O)COC(=O)/C=C/c3cccc(Cl)c3)CC2)c(C)c1`, the activation was 4.12% (inactive).

With `O=C(O)c1ccc(Cn2cnc3c(=S)nc[nH]c32)cc1`, the activation was 6.13% (inactive).

In the case of `O=C(Cc1ccc(Cl)cc1)NCc1nc(-c2ccccc2)no1`, the activation was 14.2% (inactive).

As for `CCN(CC)S(=O)(=O)c1cccc(NC(=O)c2ccc(S(=O)(=O)N3CCCC3)cc2)c1`, the activation is -10.8% (inactive).

With `CC[C@]12c3[nH]c4cc(CCC(=O)N(C)C)ccc4c3CCN1C(=O)[C@@H](CC(=O)NCC13CC4CC(CC(C4)C1)C3)C[C@@H]2C(=O)N1CCN(C(=O)C2CC2)CC1`, the activation was 5.19% (inactive).

Consider `COc1ccc(CNC(=O)COC(=O)C2=Cc3ccccc3OC2)cc1`, for which the activation is -1.47% (inactive).

As to `COc1ccccc1N(CC(=O)Nc1c(C)n(C)n(-c2ccccc2)c1=O)S(=O)(=O)c1ccccc1`, the activation was -1.77% (inactive).

`CC(=C/c1ccccc1)/C=N/NC(=O)c1cc(C)oc1C`: the activation is 25.1% (inactive).

On to `C=CCn1c(SCc2c(C)noc2C)nc2sc3c(c2c1=O)CCC(C)C3` (stereo not drawn), for which the activation was -11.8% (inactive).

In the case of `COc1ccc(CCC(=O)Nc2ccc(Cl)c(S(=O)(=O)N3CCOCC3)c2)cc1OC`, the activation was -5.06% (inactive).

Take `O=C(CC(=O)c1cccnc1)c1ccccc1`: the activation was 48% (inactive).

For the compound `CCN(CC)S(=O)(=O)c1ccc(C)c(NC(=O)COc2ccc(Br)cc2Cl)c1`, the activation is -17.2% (inactive).

`COc1ccc(Nc2nnc(C)c3ccccc23)cc1`: the activation was 24.4% (inactive).

As to `CCOc1ccc(C(=O)Nc2cccc(SC)c2)cc1`, the activation was 84.3% (active).

With `NC(=O)N1CCc2ccccc21`, the activation is -5.85% (inactive).

For `O=C(NCCc1ccccc1)c1ccc2c(c1)N(Cc1ccccc1)CCS2`, the activation was 39.9% (inactive).

Regarding `COc1ccc(NC(=S)N2CCCC(CO)C2)c(OC)c1` (stereo not drawn), the activation was -5.46% (inactive).

Regarding `COC(=O)c1ccc(NC(=O)Nc2ccc(C)cc2)cc1`, the activation was 25.4% (inactive).

With `C=CCn1c(SCn2nnc3ccccc3c2=O)nnc1-c1ccc(Cl)cc1`, the activation was -11% (inactive).

`Cc1cccc(NC(=O)Nc2ccc(OCc3ccccc3)cc2)n1`: the activation was -1.41% (inactive).

As for `CC(C)c1ccc(/C=C/C(=O)NNC(=O)c2cccnc2)cc1`, the activation is 9.02% (inactive).

On to `O=C(Nc1ccccc1)Oc1cccc2cccnc12`, for which the activation is -34.4% (inactive).

Regarding `CCOC(=O)c1ccc(NC(=O)CNC(=O)c2ccco2)cc1`, the activation was 7.02% (inactive).

Consider `CCC(=O)Oc1cccc(C(=O)Nc2ccc(-c3nnc(-c4ccco4)o3)cc2)c1`, for which the activation was 85.5% (active).

As to `COc1ccc(/C=N/Nc2nc3ccccc3o2)cc1OC`, the activation is 56.1% (inactive).

In the case of `COC(=O)c1ccc(NCC(=O)c2ccccc2)cc1`, the activation is 146% (active).

As for `Cn1c(N)cc(=O)n(C)c1=S`, the activation was -8.41% (inactive).

With `CCN(CC(=O)Nc1c(F)cccc1F)C(=O)Cc1cccs1`, the activation was 11.6% (inactive).

On to `CC(=O)c1cccc(NC(=O)Nc2ccc(C)cc2)c1`, for which the activation was 104% (active).

Consider `Nc1ccc(-c2nnc(-c3ccc(-c4ccccc4)cc3)o2)cc1`, for which the activation is 89.1% (active).

For `Cc1c(CCC(=O)O)c(=O)oc2cc(OCc3ccc(Br)cc3)ccc12`, the activation is -2.55% (inactive).

Consider `O=C(Nc1ccc(Cl)cc1)/C(=C1\CCCN1)[N+](=O)[O-]`, for which the activation is 88.7% (active).

Regarding `Cc1cccc(C=CC(=O)c2ccc(Cl)cc2)c1`, the activation was 35.1% (inactive).

With `COc1ccc(C(=O)NC(=S)NC2CCCCC2)cc1`, the activation is 73.7% (inactive).

As for `Cc1cccnc1CC(C)NC(=O)c1cc(COc2cncc(Cl)c2)on1` (stereo not drawn), the activation was 51.4% (inactive).

Consider `Cc1ccc(NC(=S)Nc2ncccc2C)c(C)c1`, for which the activation was 92.2% (active).

Regarding `O=C(Nc1ccc2ccccc2c1[N+](=O)[O-])c1ccccc1`, the activation was 37.5% (inactive).

For the compound `CC1(C)C[C@H]2C3=CCC4[C@@]5(C)CC[C@H](O)[C@](C)(CO)C5CC[C@@]4(C)[C@]3(C)C[C@@H](O)[C@@]2(CO)[C@@H](O)[C@@H]1O` (stereo partly drawn), the activation was -11.2% (inactive).

Consider `O=Cc1ccc(Oc2cccc(C(F)(F)F)c2)nc1`, for which the activation is 2.89% (inactive).

In the case of `COc1cc(O)c2c(=O)c3c(O)c(O)ccc3oc2c1OC`, the activation is 2.79% (inactive).

For the compound `CCc1ccc(NC(=O)Cn2ncn3c(cc4ccccc43)c2=O)cc1`, the activation was -8.34% (inactive).

Turning to `CCOc1cc(C(=O)N(Cc2ccccc2)c2ccc(C)cc2)ccc1OCC(=O)N1CCOCC1`, the activation is -10.1% (inactive).

For the compound `CC(C)N(C(=O)[C@H]1C[C@H](CC(=O)NC(C)(C)C)C(=O)N2CCc3c([nH]c4ccc(Cl)cc34)[C@]12C)C(C)C`, the activation is -26.3% (inactive).

Take `COc1ccc([C@H]2CC(=O)C=C(/C=C/c3ccc(Cl)cc3)C2)cc1`: the activation was 55.4% (inactive).

As to `Cc1ccc(C(=O)Nc2ccccc2-c2ccccc2)cc1S(=O)(=O)Nc1ccccc1`, the activation was 3.07% (inactive).

Consider `Cc1cccc(NC(=O)Nc2cccc(Oc3c(F)c(F)c(F)c(F)c3F)c2)c1`, for which the activation is 16.2% (inactive).

For the compound `COc1ccc(C2NCCCC2c2ccccc2)cc1` (stereo not drawn), the activation was -15.7% (inactive).

On to `O=C(c1ccc(F)cc1)N1CCCC(c2nc(-c3cccs3)no2)C1` (stereo not drawn), for which the activation is -6.36% (inactive).

Consider `CC(=O)OC1CCC2C3CCC4=C(CC(F)C(=O)C4)C3CCC12C` (stereo not drawn), for which the activation was 0.663% (inactive).

For `O=C(NC1=NCCS1)c1ccc(Cl)s1`, the activation was 121% (active).

As to `COc1ccc(CN2C(CC(=O)Nc3cccnc3)c3ccc(C(F)(F)F)cc3S2(=O)=O)cc1` (stereo not drawn), the activation is 11.4% (inactive).

In the case of `COc1cc(/C=C2\Oc3ccc(C#Cc4ccc(O)cc4)cc3C2=O)cc(OC)c1`, the activation was -73.4% (inactive).

`COc1cccc(/C=N/Nc2ccc(Cl)nn2)c1`: the activation is 93.6% (active).

In the case of `COc1ccc(CN2CCN(C(=O)c3cc(C4CC4)nn3-c3ccccc3)CC2)cc1F`, the activation is -1.05% (inactive).

As for `Cc1nc2cc(NC(=O)NC3CC3)ccc2n1C`, the activation is 13.8% (inactive).

`COc1ccc(-c2c(C#Cc3ccccc3)c3ccccc3n2C)cc1`: the activation is 85.9% (active).

Consider `CCCCN1CC(COc2ccccc2)Oc2cccc(F)c2S1(=O)=O` (stereo not drawn), for which the activation was -2.06% (inactive).

Take `O=C(Nc1ccn(CCCNCc2ccc3[nH]ccc3c2)c(=O)n1)OCc1ccccc1`: the activation is -4.16% (inactive).

Consider `O=C(NCc1ccc2c(c1)OCO2)c1ccc(Cl)s1`, for which the activation is 9.51% (inactive).

Take `O=C1c2ccccc2C(=O)N1CCCCCCN1C(=O)c2ccccc2C1=O`: the activation is -10.4% (inactive).

For the compound `COc1cc(C(=O)CCc2ccc3c(c2)OCO3)cc(OC)c1OC`, the activation was -4.27% (inactive).

As to `COc1ccc(-c2noc(CCC(=O)N3CCN(c4cccc(C)c4)CC3)n2)cc1`, the activation was 0.066% (inactive).

Take `NC(=O)c1ccc(N2CCCC2)nc1`: the activation is -7.45% (inactive).

As to `COC(=O)CCC(=O)N1CCCC(CO)(Cc2ccccc2)C1` (stereo not drawn), the activation is 94.6% (active).

For the compound `COc1ccc(Nc2ncnc3sc(C)cc23)cc1`, the activation is 68.5% (inactive).

As for `Brc1ccc(CSc2ccc(-c3ccco3)nn2)cc1`, the activation was 71.9% (inactive).

Regarding `C/C(=N\Nc1ccc(Cl)nn1)c1ccccc1O`, the activation was -45.2% (inactive).

As for `CSc1ccccc1NC(=O)c1cnc2sc(C)cn2c1=O`, the activation is 126% (active).

For `COc1ccc([C@H]2CC(=O)C=C(/C=C/c3ccccc3)C2)cc1`, the activation was 84.7% (active).

For `CN(C)S(=O)(=O)c1ccc2oc(SCC(=O)Nc3ccccc3F)nc2c1`, the activation was 114% (active).

Turning to `N#CC(=C1CCCC1)c1nc(-c2ccc(Cl)cc2)cs1`, the activation was 91.3% (active).

Take `COc1ccccc1-c1sc2ccccc2c1C#CC1(O)CCCCC1`: the activation is 5.32% (inactive).

Take `Cc1ccc(C)c(S(=O)(=O)N2CCN(c3ncnc4sccc34)CC2)c1`: the activation is -33.1% (inactive).

For `Cc1ccc(C(=O)Oc2coc(CSc3nnc(NC(=O)c4cccs4)s3)cc2=O)cc1C`, the activation was 0.796% (inactive).

For the compound `O=C(Nc1cccc(F)c1)NC1CCCCCCC1`, the activation is 119% (active).
